Laboratory results published in PubChem BioAssay.
Inconclusive results are not listed. The source made the active and inactive calls. Unless noted, no cut-off is given here; in the data, nearly all actives have AC50 up to about 30 µM.

Assays:
[1] = stimulators of nuclear beta-catenin in C2C12, primary screen, imaging, WNT3A-conditioned medium, mouse C2C12, NPC library (AID 1117326; in the data active = nuclear beta-catenin stimulation mostly above about 4.2%, no sharp cut-off; inactive = mostly below about 10%; note: reference of the scale not given here); settings: stronger effect = higher value
[2] = stimulators of insulin release from INS-1E, primary screen, cell-based, 5 mM glucose, NPC library (AID 1117329;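 active = compound raises insulin release from rat beta cells at 5 mM glucose, no numeric limit stated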; note: reference of the scale not given here); settings: rat INS-1E insulin secretion, at 10 µM, stronger effect = higher value
[3] = growth inhibition of GSK3B-pretreated HCT116 cells – cell-based, CellTiter-Glo, 0.2 to 20 µM (AID 1117336;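 active = compounds lowering colon cancer cell viability after pretreatment blocking the GSK3B kinase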); settings: HCT116 viability after GSK3B inhibitor, at 20 µM, stronger effect = higher value
[4] = inhibition of endothelial tube formation, primary screen, imaging, VEGF stimulated, CD31 staining, tube area, NPC library (AID 1117340;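 active = compound that reduces growth-factor-driven endothelial tube area in a mixed cell culture, no cutoff stated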); settings: VEGF-stimulated ADSC/ECFC co-culture, at 10 µM, stronger effect = higher value
[5] = glucagon-like peptide 1 release enhancers, primary assay, NCI-H716 cell line, NPC library (AID 1117341;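 active = compound raises GLP1 secretion from the human gut endocrine cells, with no numeric limit stated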; note: reference of the scale not given here); settings: NCI-H716 cells, at 10 µM, stronger effect = higher value
[6] = HCT116 colon cancer cell growth inhibition, primary screen, CellTiter-Glo luminescence, NPC library (AID 1117342;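 active = compounds that lower survival of HCT116 colon cancer cells in the luminescence readout, no numeric limit stated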); settings: at 20 µM (top of the series)
[7] = CellTiter-Glo luminescent readout of SW480 viability loss, NPC library primary (AID 1117343;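 active = compounds that lower viability of the colon cancer cells in the luminescence readout, with no numeric limit stated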); settings: CellTiter-Glo luminescence; at 20 µM (top of the series) unless noted
[8] = decreased DLD-1 cellular survival, CellTiter-Glo luminescent readout, NPC compound collection, primary HTS (AID 1117346;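 active = compounds that lower survival of DLD-1 colon cancer cells in the luminescence readout, no cutoff given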); settings: DLD-1 viability, CellTiter-Glo luminescence; at 20 µM (top of the series)
[9] = growth inhibition of DIPG glioma cells, dose response, cell-based, JHH-DIPG-1, MIPE4.0, CellTiter-Glo, qHTS (AID 1347062; cut-off not given, nearly all actives have AC50 up to about 27 µM;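 for AC50: cells exposed to compound for two days before readout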); settings: JHH-DIPG-1 viability, CellTiter-Glo ATP luminescence
[10] = growth inhibition of DIPG glioma cells, dose response, cell-based, SU-DIPG-IV, MIPE4.0, CellTiter-Glo, qHTS (AID 1347063); settings: SU-DIPG-IV viability, CellTiter-Glo ATP luminescence;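 note: compound exposure lasted 48 hours before the viability readout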
[11] = SU-DIPG-VI glioma cell viability, MIPE4.0 library, CellTiter-Glo luminescence, qHTS (AID 1347066); settings: CellTiter-Glo ATP luminescence;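 note: cells exposed to compound for 48 hours before readout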
[12] = viability loss in pontine glioma line – cell-based, SU-DIPG-XXV, MIPE5.0, CellTiter-Glo, qHTS, dose response (AID 1347065; cut-off not given, nearly all actives have AC50 up to about 26 µM;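 note: cells exposed to compound for 48 hours before ATP readout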); settings: CellTiter-Glo ATP luminescence
[13] = JHH-DIPG-1 glioma cell viability, MIPE5.0 library, CellTiter-Glo luminescence, qHTS (AID 1347067; cut-off not given, nearly all actives have AC50 up to about 26 µM;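 note: cells exposed to compound for 48 hours before readout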); settings: JHH-DIPG-1 glioma viability, CellTiter-Glo ATP luminescence
[14] = SU-DIPG-XXV glioma cell viability, MIPE5.0 library, qHTS (AID 1347068; cut-off not given, nearly all actives have IC50 up to about 30 µM)
[15] = sensitizers of A549 cells to miR-34 induction, primary screen, imaging, A549 dox-inducible miR-34, nuclei and caspase counts (AID 1347080;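 active = compounds whose cell count with miR-34 switched on is under 0.7 times the count with it off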); settings: A549 miR-34 inducible, Hoechst nuclei count, 48 h
[16] = survival rescue of mitochondrial mutant cells in low glucose, primary screen, MELAS cybrids, Rieske KO mouse fibroblasts, CellTiter-Glo (AID 1508586;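 active = mean z-score across replicates of 1.96 or higher in either the MELAS or the Rieske mutant cell line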;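 note: z relative to plate mean and SD of compound and empty wells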)
[17] = phospholipid biosynthesis inhibitors in animal cells, primary screen, cell-based, LOPAC library, screen 4 (AID 1347384; call rule not given here); settings: phospholipid biosynthesis inhibition screen, at 10 µM
[18] = viability rescue of complex I mutant cybrids, primary screen, cell-based, galactose medium, ATP luminescence (AID 1645843;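 active = z-score of at least 1.8 in each of two replicates, scored against plate mean and spread of sample wells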;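 note: positive z means more ATP and so rescue of galactose-driven cybrid death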); settings: complex I mutant cybrid cells, 72 h, stronger effect = higher value
[19] = stronger effect = lower value, cell number ratio, induced over uninduced
[20] = measured here: relative caspase fold change +Dox/-Dox
[21] = measured here: total cells with miR-34 induction, stronger effect = lower value
[22] = measured here: total cells without miR-34 induction
[23] = MELAS cybrid survival, CellTiter-Glo 48 h, stronger effect = higher value
[24] = Rieske KO mouse fibroblast survival, CellTiter-Glo 72 h

Cc1cc(=O)c2c(O)c3c(O)cc(=O)c4c3c3c(cc(O)c1c23)C(C)(C)C=4O
active: nuclear beta-catenin stimulation ([1]; at 10 µM) 46.6% | viability decrease [3] 117% | tube area decrease [4] 54.9% | inhibition of viability [6] 124% | viability decrease (inhibition) [7] 158% | viability decrease (inhibition) [8] 101% | AC50 [9] 743 nM | AC50 [10] 469 nM | AC50 [11] 105 nM
68.1%: nuclear beta-catenin stimulation ([1]; stimulation, at 2 µM)
inactive: insulin secretion stimulation [2] 0.4% | GLP1 secretion stimulation [5] 8%

CC1(C)CCC(C)(C)c2cc(NC(=O)c3ccc(C(=O)O)cc3)ccc21
8210: cell count [15, 21]
8.5%: nuclear beta-catenin stimulation ([1]; stimulation, at 2 µM)
0.365: fold change [15, 20]
active: viability decrease [3] 77.6% | inhibition of viability [6] 69.7%
9110: cell count [15, 22]
inactive: nuclear beta-catenin stimulation ([1]; at 10 µM) 8% | insulin secretion stimulation [2] -0.4% | tube area decrease [4] 5.5% | GLP1 secretion stimulation [5] 4% | viability decrease (inhibition) [7] 47.9% | viability decrease (inhibition) [8] 43.1% | outcome [9] | outcome [12] | outcome [11] | outcome [13] | outcome [14] | fold change [15, 19] 0.901 | z-score [16, 23] 0.242
-0.199: z-score [16, 24]

CC(C(=O)O)c1ccc2c(c1)CC(=O)c1ccccc1S2 (configuration not stated)
-1.2%: nuclear beta-catenin stimulation ([1]; stimulation, at 2 µM)
inactive: nuclear beta-catenin stimulation ([1]; at 10 µM) -0.5% | insulin secretion stimulation [2] 5.5% | viability decrease [3] -7.1% | tube area decrease [4] 2.5% | GLP1 secretion stimulation [5] -2% | inhibition of viability [6] -2.7% | viability decrease (inhibition) [7] 21.1% | viability decrease (inhibition) [8] 7.9% | outcome [12] | outcome [14] | fold change [15, 19] 0.901 | z-score [16, 23] -0.314
0.988: z-score [16, 24]
9750: cell count [15, 21]
10800: cell count [15, 22]
0.594: fold change [15, 20]

CCOC(=O)c1ccc(C#Cc2ccc3c(c2)C(C)(C)CCS3)nc1
8970: cell count [15, 22]
0.957: fold change [15, 20]
7750: cell count [15, 21]
inactive: nuclear beta-catenin stimulation ([1]; at 10 µM) 6% | insulin secretion stimulation [2] -1.4% | tube area decrease [4] -6% | GLP1 secretion stimulation [5] -0.3% | outcome [9] | outcome [11] | outcome [14] | fold change [15, 19] 0.864 | z-score [16, 23] 0.367
active: viability decrease [3] 91.1% | inhibition of viability [6] 98.6% | viability decrease (inhibition) [7] 126% | viability decrease (inhibition) [8] 98.1%
4.9%: nuclear beta-catenin stimulation ([1]; stimulation, at 2 µM)
0.684: z-score [16, 24]

CCCCN(CCCC)CC(O)c1cc(Cl)cc2c1-c1ccc(Cl)cc1/C2=C/c1ccc(Cl)cc1 (configuration not stated)
active: AC50 [10] 26400 nM | AC50 [13] 18600 nM
8560: cell count [15, 22]
8950: cell count [15, 21]
-0.3%: nuclear beta-catenin stimulation ([1]; stimulation, at 2 µM)
2.5: fold change [15, 20]
inactive: nuclear beta-catenin stimulation ([1]; at 10 µM) 0.5% | insulin secretion stimulation [2] -0.3% | viability decrease [3] 9.1% | tube area decrease [4] 25.1% | GLP1 secretion stimulation [5] -3.6% | inhibition of viability [6] 31% | viability decrease (inhibition) [7] 10.6% | viability decrease (inhibition) [8] 14.9% | outcome [9] | outcome [11] | outcome [14] | fold change [15, 19] 1.04 | outcome [17] | z-score [18] 0.075
